The text below walks through data of ChEMBL document CHEMBL4513216, “Probing the Open Global Health Chemical Diversity Library for Multistage-Active Starting Points for Next-Generation Antimalarials” (ACS Infect Dis, 2020).

Out of some 65,000 compounds screened, about 2,100 (3.2%) showed an effect of 50% or more. The median lay at about -52%. Shown is part of a subset that was picked to be rich in strong results.

The test relates to Plasmodium falciparum. Kind of test: Screen against P. falciparum Asexual Blood Stage (ABS), at 5uM. The note with it: tested at 5 uM. Type of test: functional, Dd2.
On to `CN1CCC(c2cncc(N(C)C)n2)CC1`, for which the INHIBITION is on record as -19%.
As to `O=C(Cc1ccccn1)N1CCN2C[C@H](OCCN3CCCC3)C[C@H]2C1`, the INHIBITION is reported as 2.21%.
The same measure for `CN1C(Cn2cccn2)C[C@@H]2CN(Cc3ccccn3)CC[C@@H]21` (stereo not given in full): 41.6%.
The same measure for `O=C(c1c[nH]cn1)N1CCC(F)(F)C2(CCN(c3cccc(F)c3)C2)C1` (stereo not given): 86.2%; for `CC(C)c1cc(N(C)Cc2cc(C3CC3)on2)n2nccc2n1`: 80.3%; for `c1cc(N2CCC(CN3CCOCC3)CC2)c2sccc2n1`: 92.3%.
As for `O=C(Nc1cccnc1)[C@H]1CN(Cc2cccs2)C[C@H]2OCC[C@@H]12`, the INHIBITION was found to be 2.31%.
In the case of `O=C(C1CC2(CCNCC2)CN1)N1CCN(c2cccc(Cl)c2Cl)CC1` (stereo not given) it was 79.2%.
In the case of `CCc1ccc(CNCC2CCN(CCO)CC2)cc1` it was 84.2%.
The same measure for `NC(=O)CN1CCCN(C(=O)Cc2ccc3c(c2)OCCO3)CC1`: -57.5%; for `CCCS(=O)(=O)N1CCc2c(COCC)cncc2C1`: -24.8%; for `O=C(NC1CC1)[C@H]1C[C@H]2OCC[C@H]2N(Cc2cccnc2)C1`: -76.1%.
Consider `O=C(NCc1cccnc1)C1=NOC2(CCCN(CCO)C2)C1` (stereo not given), for which the INHIBITION is reported as -58.4%.
The same measure for `O=C1[C@@H]2CCN(CC3CC3)C[C@@H]2OCCN1c1cccnc1`: -73.4%; for `CCN1CCN(C(=O)c2cn(Cc3ccccc3)c3ncccc23)CC1`: 20.5%; for `CN(C)C(=O)c1ccc(-c2cccc3c2CCNC3)o1`: -44.3%.
With `CC(C)CN1CCCC1c1ccc(C(=O)Nc2cccnc2)s1` (stereo not given), the INHIBITION is 87.5%.
In the case of `NC(=O)C1CN(C(=O)Cc2cccnc2)CCN(C2CCOCC2)C1` (stereo not given) it was -92.3%.
Regarding `Cc1cccc(CO[C@@H]2CC[C@H]3[C@H]2OCCN3Cc2ccoc2)n1`, the INHIBITION is reported as -50.4%.
On to `Cc1cccc(CN2CC[C@H]3[C@@H]2CC(=O)N3CC2CC2)n1`, for which the INHIBITION is reported as -122%.
The same measure for `CCC(CC)(CN)NC(C)c1ccccc1` (stereo not given): 83.4%.
In the case of `COc1c(C)cnc(CN2CCC(N(C)C(C)C(N)=O)CC2)c1C` (stereo not given) it was 78.2%.
As for `O=C(CC1[C@H]2CN(Cc3ccncc3)C[C@@H]12)N1CCCC1` (stereo not given in full), the INHIBITION was -109%.
In the case of `CC(C)c1cc(N2CCCC3(CCN(C)C3)C2)ncn1` (stereo not given) it was -28.1%.
The same measure for `c1cncc(CO[C@H]2CC[C@H]3[C@@H]2OCCN3C2CCOCC2)c1`: -57.8%; for `O=S1(=O)N(c2ccccc2)C[C@H](O)[C@]12CCNC2`: -88.5%.
Regarding `COc1cccc(Nc2nc(N3CCCC3)nc3c2CNCC3)c1`, the INHIBITION is listed as 85.7%.
As to `Cc1ccc(CCN[C@@H]2c3ccccc3C3(CCNCC3)[C@H]2O)s1`, the INHIBITION was 87.1%.
For `Cc1nc(CN2CCCC(NCCc3ccccc3Cl)C2)no1` (stereo not given), the INHIBITION was 82.3%.
In the case of `O=C(C1CCOCC1)N1C[C@H]2CNC[C@H]2C1` it was 52.6%; in that of `CC(C)=CCN1C[C@@H]2CC[C@H]1CN(C(=O)Cc1c(C)[nH]c(C)nc1=O)C2`, -28.2%.
In the case of `Cc1ccc(O[C@@H]2C[C@H]3CN(C(=O)Cc4ccccn4)CCN3C2)cc1` it was -77.2%; in that of `CCN(CC)CCNC(=O)c1ccc(-n2ccc3ccccc32)s1`, 90.5%; in that of `CCN(C)c1nccc(N2CCN[C@H]3CS(=O)(=O)C[C@H]32)n1`, -58.4%.
The same measure for `Cc1ccc(Cl)cc1N1CCC(CNC(=O)CCn2ccnc2)C1` (stereo not given): 84.2%.
Consider `Cc1ccccc1CNC(Cn1cncn1)c1ccccc1` (stereo not given), for which the INHIBITION was determined as -47.8%.
The same measure for `O=C1CN(C(=O)c2ccc(F)cc2)CC(O)CN1Cc1cccs1` (stereo not given): 88.8%; for `O=C1C[C@@H]2CC[C@H](CN1)N2C1CCOCC1`: -0.465%; for `Cc1ccc(C(=O)N2C[C@H]3CN(Cc4csc(C)n4)C[C@H]3C2)cn1`: -173%.
In the case of `CCC(CNC1CCN(C(=O)N(C)C)CC1)Oc1ccccc1C` (stereo not given) it was 73.2%; in that of `O=C(NCCOc1cccc(Cl)c1Cl)N1CCC2(CC1)OCCO2`, -68.2%; in that of `Cc1ccc(N2CCO[C@H]3CN(Cc4cccs4)C[C@H]32)nn1`, -11.3%.
In the case of `Cn1ncc(NCc2cccc(OCC(F)(F)F)c2)c(Cl)c1=O` it was -44.7%.
On to `Cc1cnn(CCNCc2ccccc2OCc2cccnc2)c1`, for which the INHIBITION is recorded as 71.5%.
As to `CN(C)[C@@H]1CCN(c2ncc(F)cn2)[C@H]1Cc1ccccc1`, the INHIBITION came out at 89%.
The same measure for `Cc1ccc(S(=O)(=O)N2C[C@@H]3CCN[C@@H]3C2)cc1`: 4.39%; for `COCCN1C[C@@H](C)[C@@]2(COCCN(C(=O)c3ccno3)C2)C1`: -103%; for `CN1CCC(C2CCN(Cc3cccc(-n4cccn4)c3)CC2)C1` (stereo not given): 85.7%.
In the case of `Cc1c(C2SCC(=O)Nc3c2cnn3C(C)(C)C)cnn1C` (stereo not given) it was -41.3%; in that of `Cc1cc(C)n2nc(C(=O)N[C@H]3C[C@H]4CN(C)CCN4C3)cc2n1`, -13.9%.
The same measure for `CCc1cc(N2CCNCC2)n2nc(C)c(C)c2n1`: -115%; for `O=C1[C@H]2CN(Cc3nccs3)C[C@H]2CN1c1cncnc1`: -64.4%.
Take `Cc1cc(CN2C[C@@H]3COC[C@@H](C(=O)N4CCCCO4)[C@@H]3C2)no1`: the INHIBITION was -31.1%.
The same measure for `Cc1ccc(CNC2CC3(CCN(CCO)CC3)c3ccccc32)s1` (stereo not given): 85.4%.
The same measure for `COc1c(CNCCc2c[nH]c3cc(F)ccc23)c(C(C)C)nn1C`: 59.7%.
The same measure for `COCCN1C[C@@H]2[C@@H](OC)CCN(C(=O)Cc3ccccc3)[C@@H]2C1`: -25%.
Regarding `NCCn1nc(C2CCN(Cc3ccccc3)C2)c2nccnc21` (stereo not given), the INHIBITION is 80.4%.
In the case of `Fc1cnc(N2CCCC3(CCN(Cc4ccsc4)C3)C2)nc1` (stereo not given) it was 87.6%; in that of `O=C(c1ccncc1)N1C[C@@H]2OCCN(CCN3CCCC3)[C@@H]2C1`, -29.2%; in that of `Nc1cc(-c2c[nH]nc2C2CCCN2CCCc2ccccc2)ccn1` (stereo not given), 77.3%.
The same measure for `c1ccc(CO[C@@H]2CN(Cc3cccnc3)[C@@H]3COC[C@@H]32)nc1`: -165%; for `Cc1n[nH]c2c1C(c1ccc(O)c(Cl)c1)SCC(=O)N2` (stereo not given): -65.6%.
In the case of `COCCNC(=O)[C@@]12CCO[C@@H]1CCN(Cc1c(C)noc1C)C2` it was -191%; in that of `COc1nc(N2CCNCC2)ncc1Br`, 23.8%.
As to `CCc1c(C)[nH]c(C2(N)CCCCC2)nc1=O`, the INHIBITION is listed as -26.9%.
For `COCC1CC2(CCN(Cc3cccc(C#N)c3)CC2)CN1C(C)C` (stereo not given), the INHIBITION is 73.2%.
Consider `COc1c(CNCCc2c[nH]c3cc(F)ccc23)c(C)nn1C`, for which the INHIBITION is recorded as 50%.
Take `NC1(c2nc(-c3cccs3)cc(=O)[nH]2)CCCCC1`: the INHIBITION is -95.6%.
In the case of `Cc1cnn(CC(C)NCc2cccnc2)c1` (stereo not given), the INHIBITION was -41.2%.
For `OCCN1CCC(F)(F)C2(CCN(c3cccnc3)C2)C1` (stereo not given), the INHIBITION is recorded as -46.2%.
In the case of `CS(=O)(=O)N1CCOCC2(CN(Cc3ccccn3)CCO2)C1` (stereo not given) it was -46.3%.
The same measure for `Cn1ncc2c1NC(=O)CSC2c1ccc2c(c1)OCO2` (stereo not given): -86%; for `COc1ccc(-c2c(C)nn3c(=N)c(C#N)n[nH]c23)cc1OC`: 87.8%; for `Cc1nn(-c2ncccn2)c2c1C(c1cnn(C)c1C)SCC(=O)N2` (stereo not given): -1.18%.
In the case of `c1ccc2sc(N3CCCN(c4ncnc5c4CCNC5)CC3)nc2c1` it was 85.2%; in that of `Cc1nc2c(c(NC3CCN(Cc4ccccc4)CC3)n1)CCNCC2`, 78.7%; in that of `c1ccc(CO[C@@H]2CN(Cc3ccoc3)[C@@H]3COC[C@@H]32)nc1`, -37.1%.
On to `CC(C)c1ocnc1C(=O)N1CCC2(CC1)OCCO2`, for which the INHIBITION is listed as -39.3%.
In the case of `c1c[nH]c2nc(C3CCNCC3)nc-2c1` it was -162%; in that of `CC(C)CN1CCC2(CC1)C(=O)Nc1ccc(C(=O)NC(C)C)cc12`, -39.5%; in that of `CC1CN(CCc2ccncc2)CCO1` (stereo not given), -107%.
As for `Cc1cc(C)n(C2CN(CC(O)c3cc(F)ccc3F)C2)n1` (stereo not given), the INHIBITION is given as 84.7%.
The same measure for `CCN1CCC2(CC1)CC(NCc1cccs1)c1ccccc1O2` (stereo not given): 85.8%; for `CN(Cc1ccccc1-n1cccn1)C[C@@H]1CCCN2CCCC[C@H]12`: 76%; for `CC(C)(C)CNCC1(O)CCCN(Cc2ccccc2F)C1=O` (stereo not given): 84.5%.
The same measure for `c1cc(CN2CC[C@@H]3CN(c4cncnc4)C[C@@H]3C2)ccn1`: -49.4%; for `CC(C)(C)CN1CCCC2(CCN(C(=O)c3ccc(O)nc3)C2)C1` (stereo not given): -154%; for `COc1cc(OC)c(C2SCC(=O)Nc3n[nH]cc32)cc1OC` (stereo not given): -189%.
In the case of `COc1cccc([C@@H]2CCN(Cc3c[nH]c(C)n3)C[C@H]2O)c1` it was -35.2%.
Consider `O=C(CC[C@@H]1CCCN2CCCC[C@H]12)NCCc1cc(O)ncn1`, for which the INHIBITION is listed as -119%.
In the case of `CC(Nc1nc(-c2ccncc2)nc2c1CCNC2)c1ccccc1` (stereo not given) it was 71.5%; in that of `O=C1[C@H]2CN(CC3CC3)C[C@H]2CN1c1ccsc1`, -60.4%.
The same measure for `CCN1CCN(C[C@@H]2CN(c3ncc(Cl)cc3F)C[C@@H]2CO)CC1`: 92.2%; for `COCc1cn(C[C@H]2C[C@@H]3CCN2C[C@@H]3C(=O)N2CCOCC2)nn1`: -65.4%.
The same measure for `CC(Cn1cccn1)NCc1csc(-c2cccs2)n1` (stereo not given): -268%.
For the molecule `COc1cc(N2C[C@H]3CCN(CCN4CCCC4)C[C@H]3C2)ncn1`, the INHIBITION was -52.5%.
In the case of `Cc1noc(C)c1CN1C[C@H](OCC(=O)N(C)C)[C@H]2OCCC[C@H]21` it was -72.7%; in that of `CNC(=O)[C@H]1C[C@@H]2CN(C(=O)c3ccc(C)nc3)C[C@@H]2N1C`, -35.1%.
In the case of `CCOCC(O)CN1CCN(C(=O)Cc2ccccc2Cl)CC1` (stereo not given) it was -121%; in that of `CCCc1nc2c(c(C)c(C)n2CCN(C)C)c(N)c1CC`, 89.9%.
Regarding `CCC(O)Cn1cc(C2=CCN(Cc3cc(O)nc(C)n3)CC2)cn1` (stereo not given), the INHIBITION came out at -24.6%.
In the case of `O=C(C1CCC1)N1CCC2(CC1)CNCCO2` it was -16.3%; in that of `CCc1nc(N)nc(N2CCCC3(CCN(C)CC3)CC2)c1C`, 76.1%.
The same measure for `Cc1noc(C)c1CN1CC[C@H]2C[C@H](c3ccncn3)O[C@@H]2C1`: -66.9%.
The same measure for `COc1ccc(-c2ccoc2)cc1CNC1CCCC1`: 70.2%.
